{"source": "PubChem BioAssay AID1347076", "about": "(National Center for Advancing Translational Sciences (NCATS), 2019)", "note": "Out of some 400,000 compounds screened, about 13,000 (3.2%) were called active. Inconclusive results (about 18%) are left out. Calls come from the whole dose curve; as a rule, active = well fitted cell-killing curve with a large enough effect; inconclusive = small, poorly fitted or top-dose-only effect, or effect the other way; inactive = flat fitted curve, though single readings scatter. The list comes from a sample in which actives are over-represented; it also holds similar structures and randomly drawn compounds. % is set by controls: 0 for no effect and ±100 for the full control effect; potency is the fitted concentration of half-maximal effect."}
{"assay": "qHTS assay for MDR1-selective chemotherapeutics: Primary screen using the drug-selected MDR subline cells KB-V1; note: nearly all actives have a fitted effect of over 60% in size", "conditions": "KB-V1 MDR cells viability, CellTiter-Glo, 72 h; series mostly up to 46.1 µM; activity change, negative = cytotoxicity: at the top concentration", "summary_of_the_method": "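Readout: CellTiter-Glo luminescence, 10 min after addition. Cells: KB-V1 MDR subline, 72 h at 37 degrees C with compound. Analysis: corrected, normalized data fitted to concentration-effect curves.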"}
{"smiles": "CC(NC(=O)c1ccc(N2CCNCC2)c([N+](=O)[O-])c1)C12CC3CC(CC(C3)C1)C2", "note": "(stereo not given)", "activity change, negative = cytotoxicity": "-12.3% (inactive)"}
{"smiles": "CC(C)(C)NC(=O)C(CCc1ccccc1)n1c(=O)c(-c2ccccc2)nc2ccccc21", "note": "(stereo not given)", "activity change, negative = cytotoxicity": "-14% (inactive)"}
{"smiles": "O=c1[nH]c(CN2CCOCC2)nc2cc(Cl)ccc12", "activity change, negative = cytotoxicity": "-7.03% (inactive)"}
{"smiles": "COc1ccc(NC(=O)COC(=O)C2COc3ccccc3O2)cc1", "note": "(stereo not given)", "activity change, negative = cytotoxicity": "18.6% (inactive)"}
{"smiles": "CCC1=Nc2cc(C(=O)NCCCN3CCOCC3)ccc2Sc2ccc(Br)cc21", "activity change, negative = cytotoxicity": "17.4% (inactive)"}
{"smiles": "CSc1ncnc2c1ncn2CCCNCc1ccco1", "activity change, negative = cytotoxicity": "-0.21% (inactive)"}
{"smiles": "COc1ccc(-c2ccc(C(=O)NC(C)C)c3occc23)c(C)c1", "activity change, negative = cytotoxicity": "-4% (inactive)"}
{"smiles": "O=C(Nc1ccccc1N1CCN(c2ccccc2)CC1)c1cccc(F)c1", "Potency": "11.6 µM (active)"}
{"smiles": "O=S(=O)(c1cccs1)N1CCc2ccccc2C1", "activity change, negative = cytotoxicity": "-1.64% (inactive)"}
{"smiles": "O=C(OCc1cn([C@H]2C[C@H](c3ccccc3)N(C(=O)c3cccs3)C[C@@H]2O)nn1)c1ccccc1", "activity change, negative = cytotoxicity": "13.1% (inactive)"}
{"smiles": "CSCCC(NC(=O)COc1ccccc1)C(=O)Nc1ccc(C)cc1", "note": "(stereo not given)", "activity change, negative = cytotoxicity": "-12.8% (inactive)"}
{"smiles": "O=C(CN1CCN(c2ccc(F)cc2)CC1)Nc1ccccc1", "activity change, negative = cytotoxicity": "-0.53% (inactive)"}
{"smiles": "Cc1ccc(NC(=O)Cn2nnc(C(=O)NCc3ccco3)c2N)c(C)c1", "activity change, negative = cytotoxicity": "20.9% (inactive)"}
{"smiles": "CCCCCCCCN1C(=O)[C@H](CC(=O)NCC23CC4CC(CC(C4)C2)C3)C[C@@]2(C(=O)OC)CCCCC=C12", "activity change, negative = cytotoxicity": "-1.91% (inactive)"}
{"smiles": "CCCCCC(=O)N1C[C@H](O)[C@@H](n2cc(COC(=O)c3ccccc3)nn2)C[C@@H]1c1ccc(C)cc1", "activity change, negative = cytotoxicity": "8.62% (inactive)"}
{"smiles": "CC(C)C[C@H]1CNC(=O)C(=O)N1C[C@@H]1CCCN1C[C@H](Cc1ccccc1)N1C[C@H](CC(C)C)N(CC2CCCCCC2)C(=O)C1=O", "activity change, negative = cytotoxicity": "1.82% (inactive)"}
{"smiles": "O=c1c([N+](=O)[O-])cc(C(F)(F)F)cn1Cc1cccc(Cl)c1", "Potency": "18.4 µM (active)"}
{"smiles": "O=C(CSc1ccccc1)Nc1cc(Cl)ccc1Oc1ccccc1", "Potency": "18.4 µM (active)"}
{"smiles": "CN1C[C@@H](CO)O[C@@H](n2cnc3c(N4CCN(CCO)CC4)ncnc32)C1", "activity change, negative = cytotoxicity": "7.63% (inactive)"}
{"smiles": "CCC(=O)N1c2ccccc2CC1C(=O)N1CCN(c2ccccc2F)CC1", "note": "(stereo not given)", "activity change, negative = cytotoxicity": "-0.299% (inactive)"}
{"smiles": "CCC(C)CN1C(=O)CN(S(C)(=O)=O)CC1(C)C(=O)Nc1ccc2c(c1)OCCO2", "note": "(stereo not given)", "activity change, negative = cytotoxicity": "-11.8% (inactive)"}
{"smiles": "CCC(C)(C)n1nnnc1CN1CCN(c2nc3ccc(C)cc3cc2C#N)CC1", "Potency": "23.1 µM (active)"}
{"smiles": "Cc1ccc(S(=O)(=O)/N=C(/Nc2ccccn2)c2ccc(Cl)cc2)cc1", "activity change, negative = cytotoxicity": "-13.7% (inactive)"}
{"smiles": "Cc1cc(Br)cn2c(Cc3ccsc3)c(-c3ccc(C#N)cc3)nc12", "activity change, negative = cytotoxicity": "2.33% (inactive)"}
{"smiles": "COc1ccc(NC(=O)N2CCCC(C(=O)Nc3ccccc3OC)C2)cc1", "note": "(stereo not given)", "activity change, negative = cytotoxicity": "3.84% (inactive)"}
{"smiles": "CN(Cc1ccccc1)C(=O)CSc1nc2ccccc2[nH]1", "activity change, negative = cytotoxicity": "-16% (inactive)"}
{"smiles": "CSc1nc(Nc2ccc(F)cc2)cc(-c2ccccc2)n1", "activity change, negative = cytotoxicity": "2.43% (inactive)"}
{"smiles": "Cc1ccccc1-c1ccc2c(c1)O[C@@H](CN(C)Cc1ccc(C(=O)O)cc1)[C@@H](C)CN([C@H](C)CO)S2(=O)=O", "activity change, negative = cytotoxicity": "-0.477% (inactive)"}
{"smiles": "Cc1c(CN2CCC(CO)(CCOc3ccccc3)CC2)[nH]c2ccc(Cl)cc12", "Potency": "5.8 µM (active)"}
{"smiles": "CC(C)CCNC(=O)CN(C(=O)Cn1nnc(-c2ccc(F)cc2)n1)C1CCCC1", "Potency": "10.3 µM (active)"}
{"smiles": "Cc1ccc(S(=O)(=O)N(C)C)cc1NC(=O)COC(=O)/C=C/c1cccs1", "activity change, negative = cytotoxicity": "14.3% (inactive)"}
{"smiles": "C[C@H]1CN([C@@H](C)CO)C(=O)CCCn2cc(nn2)CO[C@@H]1CN(C)S(=O)(=O)c1ccc(-n2cccn2)cc1", "activity change, negative = cytotoxicity": "0% (inactive)"}
{"smiles": "O=C(Nc1ccccc1)c1ccc(NC(=O)c2cccs2)cc1", "activity change, negative = cytotoxicity": "0% (inactive)"}
{"smiles": "CC(C)Oc1cccc(-c2cnc(N3CCC(C(N)=O)CC3)s2)c1", "activity change, negative = cytotoxicity": "0% (inactive)"}
{"smiles": "COC(=O)C1=CN(c2c(C)cc(C)cc2C)C(N)=C(C#N)C1c1cccc(F)c1", "note": "(stereo not given)", "activity change, negative = cytotoxicity": "-19.9% (inactive)"}
{"smiles": "CC(Nc1ccccc1)c1cccnc1", "note": "(stereo not given)", "activity change, negative = cytotoxicity": "35.2% (inactive)"}
{"smiles": "COc1cccc(-c2cnc(C(O)c3ccccc3OC)[nH]2)c1", "note": "(stereo not given)", "activity change, negative = cytotoxicity": "14.8% (inactive)"}
{"smiles": "S=C(NCC1COc2ccccc2O1)Nc1ccc(Br)cc1", "note": "(stereo not given)", "Potency": "23.1 µM (active)"}
{"smiles": "CCOP(=O)(OCC)C(Nc1cccc(C)c1)c1ccc(F)cc1", "note": "(stereo not given)", "Potency": "16.4 µM (active)"}
{"smiles": "O=S(=O)(ON(c1ccccc1)S(=O)(=O)c1ccccc1)c1ccccc1", "Potency": "23.1 µM (active)"}
{"smiles": "CSC1=NN(c2ccccc2)CN(c2ccccc2)N1C", "activity change, negative = cytotoxicity": "-10.4% (inactive)"}
{"smiles": "CCOc1cc(-c2nnc(SCC(=O)NC3CCCC3)nc2-c2ccc(OC)c(OCC)c2)ccc1OC", "activity change, negative = cytotoxicity": "3.85% (inactive)"}
{"smiles": "COc1ccc(/C=C(/NC(=O)c2ccccc2)C(=O)Nc2cccc(C(=O)O)c2)cc1", "activity change, negative = cytotoxicity": "9.03% (inactive)"}
{"smiles": "Cc1nc2sc(C)c(C)n2c(=O)c1S(=O)(=O)NCCc1ccc(Cl)cc1", "activity change, negative = cytotoxicity": "0% (inactive)"}
{"smiles": "CCc1ccccc1N1CN(Cc2ccco2)CNC1=S", "activity change, negative = cytotoxicity": "-5.41% (inactive)"}
{"smiles": "Cc1cc(C)cc(NC(=O)Cn2nc(N3CCN(c4ccccc4)CC3)ccc2=O)c1", "activity change, negative = cytotoxicity": "0% (inactive)"}
{"smiles": "CC(NC(=O)c1ccccc1F)c1cccc2ccccc12", "note": "(stereo not given)", "activity change, negative = cytotoxicity": "-13.6% (inactive)"}
{"smiles": "C/C=C/c1ccc(OCC(=O)OCC(=O)Nc2c(C)nn(-c3ccccc3)c2C)c(OC)c1", "activity change, negative = cytotoxicity": "4.6% (inactive)"}
{"smiles": "CC1(C)Cc2ccccc2-c2c[nH]c(=O)n21", "activity change, negative = cytotoxicity": "-2.99% (inactive)"}
{"smiles": "CCCCCn1c(=O)[nH]c2cc(C(=O)Nc3ccc(F)cc3)ccc2c1=O", "activity change, negative = cytotoxicity": "-4.83% (inactive)"}
{"smiles": "Cn1c(=O)c2c(n3c4ccccc4nc13)NC(=O)CC2c1cccc(Cl)c1", "note": "(stereo not given)", "activity change, negative = cytotoxicity": "1.02% (inactive)"}
{"smiles": "CC(=O)Nc1cccc(-c2ccnc3c2CC(C)(C(=O)NCc2ccccc2)O3)c1", "note": "(stereo not given)", "Potency": "16.4 µM (active)"}
{"smiles": "COc1ccc(S(=O)(=O)NC(=O)C2(C)CCN2C(=O)COc2ccc(Cl)cc2)cc1", "note": "(stereo not given)", "activity change, negative = cytotoxicity": "4.3% (inactive)"}
{"smiles": "O=C(CCC(=O)N1CCN(S(=O)(=O)c2ccccc2)CC1)NC1CCCc2ccccc21", "note": "(stereo not given)", "activity change, negative = cytotoxicity": "-9.17% (inactive)"}
{"smiles": "CC(C)CC1C(=O)N(Cc2cn(Cc3ccco3)nn2)CCS(=O)(=O)N1Cc1ccc(-c2ccc(Cl)c(Cl)c2)cc1", "note": "(stereo not given)", "activity change, negative = cytotoxicity": "1.12% (inactive)"}
{"smiles": "CC1(C(=O)NS(=O)(=O)c2ccc3ccccc3c2)CCN1C(=O)C1(c2ccc(Cl)cc2)CCC1", "note": "(stereo not given)", "activity change, negative = cytotoxicity": "9.41% (inactive)"}
{"smiles": "CC(=O)Nc1cccc(-c2cc3nc(NCc4cccnc4)n(C)c(=O)c3s2)c1", "activity change, negative = cytotoxicity": "2.7% (inactive)"}
{"smiles": "Cc1nc(Nc2ccc(S(=O)(=O)N3CCCC3)cc2)c2nnn(Cc3ccccc3)c2n1", "activity change, negative = cytotoxicity": "-20.1% (inactive)"}
{"smiles": "CCOC(=O)c1c(NC(=O)COC(=O)c2ccc(S(=O)(=O)C(F)F)cc2)sc(C(=O)N(C)C)c1C", "activity change, negative = cytotoxicity": "-11.7% (inactive)"}
{"smiles": "O=C(COc1ccccc1Cl)N1N=C(c2cccs2)CC1c1ccco1", "note": "(stereo not given)", "activity change, negative = cytotoxicity": "-25.9% (inactive)"}
